Among the test systems are NCI-H23 lung; NCI-H226 lung; NCI-H322M lung; HOP-62 NSCLC; NCI-H460 lung; HOP-92 NSCLC; NCI-H522 lung; A549/ATCC NSCLC; 786-0 renal; COLO 205 colon.
Holding throughout (assay): NCI-60 one-dose screen, 48 h (100 = growth as untreated, 0 = no growth, -100 = all killed)
Common to all, as to details: 10 µM unless noted

Compounds without any hit were thinned out: in the full panel of roughly 83,000, 20% have a hit.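 For each line, cells grew in 96-well plates with the test compound present at a single concentration for 48 hours.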 A number with no mark means an inactive call. Activity calls are given as the source filed them. Rule for the calls: active = growth percent below 10; inactive = the rest.

For `c1cnc2[nH]cc(-c3csc(-c4cn(CCCCN5CCCCC5)c5ccccc45)n3)c2c1`, the growth with NCI-H23 lung is 95.2%; with NCI-H226 lung, 95.3%; in the assay on NCI-H322M lung, 87.4%; in the assay with HOP-62 NSCLC, 82.4%; in the assay with NCI-H460 lung it was 76.3%; in the assay on HOP-92 NSCLC, 48.3%. For the same compound, the growth in the assay on NCI-H522 lung is 98.5%; in the assay with A549/ATCC NSCLC it was 83.6%; with 786-0 renal it was 80.7%; in the assay with COLO 205 colon, 6.47% (active).
As for `O=C(Nc1ccc(Cl)cc1)Nc1nccs1`, the growth was 50.5% in the assay on NCI-H23 lung; 69.9% in the assay on NCI-H226 lung; 40.6% with NCI-H322M lung; 31.7% in the assay on HOP-62 NSCLC; 21% with NCI-H460 lung; 38.6% in the assay with HOP-92 NSCLC. The growth was -32.3% (active) in the assay on NCI-H522 lung, 38.6% in the assay with A549/ATCC NSCLC, 56.8% with 786-0 renal and 3.09% (active) with COLO 205 colon.
On to `COC(=O)N[C@H]1CCc2c(Br)c(OC)c(OC)c(OC)c2-c2ccc(SC)c(=O)cc21`, for which the growth in the assay with NCI-H23 lung is 31.3%; with NCI-H226 lung, 12.5%; in the assay on NCI-H322M lung, 28%; in the assay on HOP-62 NSCLC, 29.7%; in the assay on NCI-H460 lung, -14.1% (active); with HOP-92 NSCLC it was -0.443% (active). Also, the growth is 8.44% (active) in the assay on NCI-H522 lung, 18.3% with A549/ATCC NSCLC, 10.9% in the assay on 786-0 renal and -52.5% (active) in the assay with COLO 205 colon.
With `CCC(CC)CC1(C)CC2(C)CCOC2OO1` (stereo not given), the growth in the assay with NCI-H23 lung is 102%; with NCI-H226 lung it was 99%; in the assay with NCI-H322M lung, 109%; in the assay on HOP-62 NSCLC, 97.9%; in the assay with NCI-H460 lung it was 108%; in the assay with HOP-92 NSCLC it was 96.2%. Also, the growth was 90.9% in the assay with NCI-H522 lung, 98.9% in the assay with A549/ATCC NSCLC, 101% in the assay on 786-0 renal and 118% with COLO 205 colon.
Consider `CC(C)(C)C(=O)OCOP(=O)(OCOC(=O)C(C)(C)C)C1CCCN(O)C1=O` (stereo not given), for which the growth with NCI-H23 lung is -13.4% (active); with NCI-H226 lung, -1.39% (active); in the assay on NCI-H322M lung, 14.7%; with HOP-62 NSCLC, 18.2%; in the assay with NCI-H460 lung it was 1.85% (active); with HOP-92 NSCLC, 7.23% (active). For the same compound, the growth was -7.58% (active) in the assay on NCI-H522 lung, 10.8% in the assay with A549/ATCC NSCLC, 12.4% in the assay with 786-0 renal and -16.8% (active) in the assay with COLO 205 colon.
`N#CC1(c2ccccc2)CCN(Cc2ccccc2)CC1`: the growth in the assay on NCI-H23 lung was 98.9%; in the assay with NCI-H226 lung it was 101%; in the assay with NCI-H322M lung it was 144%; in the assay on HOP-62 NSCLC, 106%; in the assay with NCI-H460 lung, 104%; with HOP-92 NSCLC, 51.8%. Besides, the growth is 92.6% with NCI-H522 lung, 99.5% in the assay on A549/ATCC NSCLC, 101% in the assay on 786-0 renal and 105% in the assay with COLO 205 colon.
Turning to `Brc1ccc2c(c1)c(-c1nc(-c3c[nH]c4ncccc34)cs1)cn2CCN1CCCCC1`, the growth with NCI-H23 lung is 89%; in the assay on NCI-H226 lung, 80%; in the assay on NCI-H322M lung, 65.6%; with HOP-62 NSCLC, 88.7%; in the assay with NCI-H460 lung, 67.4%; in the assay on HOP-92 NSCLC, 37.1%. The growth was 68.8% in the assay with NCI-H522 lung, 67.5% in the assay on A549/ATCC NSCLC, 53% in the assay with 786-0 renal and 37.7% with COLO 205 colon.
Take `COc1ccc2c(c1)c(-c1nc(-c3c[nH]c4ncccc34)cs1)cn2CCCCN1CCCCC1`: the growth is 1.32% (active) in the assay on NCI-H23 lung; 39.6% in the assay with NCI-H226 lung; -20.2% (active) in the assay with NCI-H322M lung; -75.5% (active) with HOP-62 NSCLC; -69.8% (active) in the assay with NCI-H460 lung; 20.5% in the assay with HOP-92 NSCLC. The growth in the assay on NCI-H522 lung was -68.8% (active); in the assay on A549/ATCC NSCLC, -65.9% (active); in the assay on 786-0 renal, -90% (active); in the assay with COLO 205 colon, -76.2% (active).
On to `Cc1cc(N(CCCl)CCCl)ccc1C=Nc1cccnc1`, for which the growth with NCI-H23 lung is 56.6%; with NCI-H226 lung, -45.2% (active); in the assay on NCI-H322M lung, 108%; with HOP-62 NSCLC it was 60.4%; in the assay with NCI-H460 lung, 26.5%; with HOP-92 NSCLC it was 44.8%. For the same compound, the growth is 87.3% in the assay on NCI-H522 lung, 67.9% in the assay with A549/ATCC NSCLC, 63% in the assay with 786-0 renal and 76.7% in the assay on COLO 205 colon.
As to `O=P(N1CC1)(N1CC1)N1CCc2ccccc21`, the growth in the assay on NCI-H23 lung is 103%; in the assay on NCI-H226 lung it was 105%; with NCI-H322M lung, 108%; in the assay with HOP-62 NSCLC, 105%; in the assay with NCI-H460 lung, 63.3%; in the assay with HOP-92 NSCLC, 115%. Moreover, the growth in the assay with NCI-H522 lung was 109%; in the assay on A549/ATCC NSCLC, 101%; in the assay on 786-0 renal, 106%; with COLO 205 colon, 117%.
As to `CC1=C(CN)C2=C(C)C3(CC3)[C@@](C)(O)C(=O)C2=C1`, the growth is 68.2% in the assay on NCI-H23 lung; 91.8% in the assay with NCI-H226 lung; 91.6% in the assay on NCI-H322M lung; 88.2% in the assay on HOP-62 NSCLC; 66.1% with NCI-H460 lung; 115% in the assay on HOP-92 NSCLC. The growth in the assay on NCI-H522 lung is 87.9%; in the assay with A549/ATCC NSCLC it was 93.5%; in the assay with 786-0 renal, 99%; in the assay on COLO 205 colon, 85.1%.
On to `CC[C@H](C)[C@H](NC(=O)C12C3C4C1C1C2C3C41NC)C(=O)N(C)[C@H](C[C@@H](OC(C)=O)c1nc(C(=O)N[C@@H](Cc2ccccc2)C[C@H](C)C(=O)OC)cs1)C(C)C` (stereo not given in full), for which the growth is 31.6% in the assay on NCI-H23 lung; 41.4% in the assay on NCI-H226 lung; 51.9% with NCI-H322M lung; 16.9% with HOP-62 NSCLC; 6.43% (active) in the assay with NCI-H460 lung; 34.1% in the assay on HOP-92 NSCLC. The growth is -4.71% (active) in the assay with NCI-H522 lung, 31.4% in the assay with A549/ATCC NSCLC, 19.1% in the assay on 786-0 renal and -15.5% (active) with COLO 205 colon.
For `Nc1cc2nc3ccccc3nc2cc1N`, the growth in the assay with NCI-H23 lung is 77.3%; in the assay on NCI-H226 lung it was 85.6%; in the assay on NCI-H322M lung, 99.4%; in the assay with HOP-62 NSCLC, 80.4%; with NCI-H460 lung, 95.7%; in the assay on HOP-92 NSCLC, 97.8%. Besides, the growth is 79.8% with NCI-H522 lung, 80.1% in the assay on A549/ATCC NSCLC, 102% in the assay on 786-0 renal and 106% in the assay with COLO 205 colon.
Take `COc1ccc(C(=O)c2cc(OC)c(OC)c(OC)c2)cc1OC(C)=O`: the growth in the assay with NCI-H23 lung is 31%; in the assay on NCI-H226 lung it was 102%; with NCI-H322M lung, 42%; in the assay on HOP-62 NSCLC, 25.2%; in the assay on NCI-H460 lung it was 7.92% (active); with HOP-92 NSCLC it was 50.9%. The growth in the assay on NCI-H522 lung is 10.3%; with A549/ATCC NSCLC it was 22.4%; in the assay with 786-0 renal it was 26.5%; in the assay with COLO 205 colon, 16.3%.
